rRNA inh HTS: inhibits bacterial ribosomal RNA function over humanized ribosomes; E. coli WT GFP vs humanized-ribosome RFP mutants, fluorescence, 24 h; hits give low values; DMSO median 0, no signal -100; GFP signal change (wild-type ribosome), % (test concentration not listed); actives 1.6% (n = 350,000);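 active = significant combined selectivity score with lowered wild-type GFP, culture density cut under 30%, mutant RFP and density less affected; inactive = any of these conditions unmet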
EWS-Fli block: blocks EWS/Fli oncoprotein-driven transcription | inhibition, % at 12.6 µM | actives 0.67% (n = 350,000) | A673 NR0B1-luciferase reporter, viability-normalised;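 active = mean inhibition of at least 50% after viability correction, with every replicate also passing that limit; inconclusive = mean reaches 50% but only one of two replicates passes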;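 note: firefly luciferase signal divided by Alamar Blue viability fluorescence both relative to DMSO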
PAX8 inh HTS: inhibitors of PAX8 transcriptional activity in RMG-I cells. RMG-I TPO-luciferase reporter, SteadyGlo, 24 h. inhibition, % at 12.6 µM. actives 1.2% (n = 360,000);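 active = mean replicate inhibition at least 60% with every replicate also reaching 60%; inconclusive = only one of the two criteria is met; inactive = mean below 60% and not all replicates reaching 60%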;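 note: luciferase light reporting Pax8 driven TPO promoter activity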
SIRT5 inh: blocks human SIRT5 desuccinylation of peptide. Q9NXA8. actives 1.1% (n = 330,000). Purified SirT5, succinyl-peptide AMC, trypsin-coupled fluorescence. AID 652115. inhibition, % at 15 µM; in the data active = inhibition above about 15%; inconclusive = no clear call, values can overlap the other calls
Target sequence (Q9NXA8 whole entry, looked up): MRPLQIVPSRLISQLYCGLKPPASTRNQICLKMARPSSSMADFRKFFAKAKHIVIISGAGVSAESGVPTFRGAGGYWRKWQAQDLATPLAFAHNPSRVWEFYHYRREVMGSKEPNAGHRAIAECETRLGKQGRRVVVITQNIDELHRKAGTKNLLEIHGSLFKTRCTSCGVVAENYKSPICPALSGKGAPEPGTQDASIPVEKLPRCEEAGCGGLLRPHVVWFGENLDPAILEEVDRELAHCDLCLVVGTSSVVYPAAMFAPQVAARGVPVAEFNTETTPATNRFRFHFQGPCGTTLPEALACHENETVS
PGC1a acetyl inh: PGC1a acetylation modulation, inhibitor mode; U2OS PGC1a acetylation, AlphaScreen anti-acetyl-lysine; with virally co-expressed GCN5 acetyltransferase; inhibition, % at 15.6 µM; actives 0.17% (n = 350,000); AID 651687;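 active = every replicate shows inhibition of at least 40%; inconclusive = mean inhibition at least 40% but some replicate below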
LGR2 antag: Drosophila LGR2 receptor signaling inhibition; HEK293 LGR2, CRE-luciferase, bursicon-stimulated, 4 h; inhibition, % at 9.99 µM; actives 0.35% (n = 380,000);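 active = drop in luminescence signal, shown as inhibition above about 50% in the replicate tests, limit read from the data, passing the limit was not always enough; inconclusive = probably only some replicates passing the limit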;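 note: agonist challenge used bursicon conditioned medium at about half maximal strength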
Each line names hits and unclear results; the compound was inactive in the other large screens. The list is not random: actives were taken first. Their share in the collection is about 3.4%.

CCC(=O)N(C)C[C@H]1Oc2ncc(C#CCc3ccccc3)cc2C(=O)N([C@@H](C)CO)C[C@@H]1C	none (no result: PAX8 inh HTS)
NC(=O)c1ccsc1NC(=O)CCS(=O)(=O)c1ccc(Cl)cc1	PAX8 inh HTS 65
COc1cccc(C(Nc2ccccc2)c2ccc3ccc(C)nc3c2O)c1 (stereo not given)	PAX8 inh HTS 66.3 (no result: SIRT5 inh, PGC1a acetyl inh, LGR2 antag)
C[C@H]1CN([C@@H](C)CO)S(=O)(=O)c2ccc(-c3cccc(C#N)c3)cc2O[C@@H]1CN(C)C(=O)c1ccc(F)cc1	none (no result: PAX8 inh HTS)
Cc1nc(C(=O)NNC(=O)c2cccc(Cl)c2)c(C(F)(F)F)o1	rRNA inh HTS -27
CO[C@@H]1CN(C)C(=O)c2ccc(NS(C)(=O)=O)cc2OC[C@@H](C)N(Cc2ccccc2)C[C@H]1C	none (no result: EWS-Fli block, PAX8 inh HTS, SIRT5 inh, PGC1a acetyl inh, LGR2 antag)
C[C@H]1CN([C@@H](C)CO)C(=O)c2cccc(NC(=O)C3CCOCC3)c2O[C@H]1CN(C)CC1CCCCC1	none
CCCN1[C@@H]2c3ccc(-c4cccc(C(=O)N(C)C)c4)c(=O)n3C[C@@H]2[C@@H](CO)[C@@H]1C(=O)OC	none (no result: PAX8 inh HTS)
C#CCN(C[C@@H]1[C@@H](OC(=O)NCc2ccc(OC)c(OC)c2)[C@@H](OC(=O)NCc2ccc(OC)c(OC)c2)CN(C(=O)OC(C)C)N1C(=O)OC(C)C)S(=O)(=O)c1ccc(C)cc1	none (no result: SIRT5 inh)
O=C(O)c1ccccc1C(=O)Nc1cccc([N+](=O)[O-])c1	none (no result: PGC1a acetyl inh)
Cc1cccc(-c2ccc([C@H]3[C@H]4CN(S(=O)(=O)c5cccc(F)c5)CC(=O)N4[C@H]3CO)cc2)c1	SIRT5 inh 19
C[C@@H]1CN([C@H](C)CO)C(=O)c2cc(NS(=O)(=O)c3ccc(F)cc3)ccc2O[C@@H](C)CCCCO[C@@H]1CN(C)C(=O)Cc1ccccc1	none (no result: SIRT5 inh)
O=C(O)c1cc(O)c2c(c1)C(=O)c1cccc(O)c1C2=O	SIRT5 inh 18, PGC1a acetyl inh inconclusive (no result: rRNA inh HTS, LGR2 antag)
Cc1cccc(N=C2NC(=O)/C(=C/c3cccs3)S2)c1	none (no result: PGC1a acetyl inh, LGR2 antag)
COc1cccc(CNc2ccc([N+](=O)[O-])cc2Cl)c1O	rRNA inh HTS -50 (no result: PGC1a acetyl inh)
CCCN1C[C@H](C)[C@H](OC)CN(C)C(=O)c2ccc(NC(=O)c3ccccc3)cc2OC[C@@H]1C	none (no result: PAX8 inh HTS)
C[C@H](CO)N1C[C@H](C)[C@@H](CN(C)C(=O)Nc2ccc(C(F)(F)F)cc2)OCCCC[C@H](C)Oc2ccc(NS(=O)(=O)c3cccs3)cc2C1=O	PAX8 inh HTS 65.0
O=S(=O)(Nc1cccc(-c2cn3cccnc3n2)c1)c1ccc(F)cc1	PAX8 inh HTS 77.1
C[C@@H]1CN([C@H](C)CO)S(=O)(=O)c2ccc(-c3ccccc3F)cc2O[C@H]1CN(C)Cc1ccncc1	EWS-Fli block 60 (no result: PAX8 inh HTS)
CC(=O)N[C@H]1CC[C@@H](CCNC(=O)C2CCCCC2)O[C@H]1CO	none (no result: PAX8 inh HTS)
CO[C@H]1CN(C)C(=O)c2ccc(NC(=O)C3CC3)cc2OC[C@@H](C)N(Cc2ccncc2)C[C@H]1C	none
Cc1cccc(CCNS(=O)(=O)c2ccc3c(c2)NC(=O)CS3)c1	rRNA inh HTS -35 (no result: EWS-Fli block)
C[C@H]1CN([C@@H](C)CO)C(=O)Cc2cc(NC(=O)c3ccncc3)ccc2O[C@H]1CN(C)Cc1ccc(C(=O)Nc2ccccc2N)cc1	none
CCCN(C)C[C@H]1OCCCC[C@H](C)Oc2ccc(NC(=O)Nc3ccc(C(F)(F)F)cc3)cc2C(=O)N([C@@H](C)CO)C[C@H]1C	none
Cc1nc(C(=O)NNC(=O)c2ccccc2Cl)c(C(F)(F)F)o1	none
C#CCN(C[C@@H]1[C@@H](OC(=O)NCC2CCCCC2)[C@@H](OC(=O)NCC2CCCCC2)Cn2c(=O)ccc(=O)n21)S(=O)(=O)c1ccc(C)cc1	PAX8 inh HTS 115.9, PGC1a acetyl inh 91.4, LGR2 antag 72.1
CCOC(=O)CC1=NN(c2ccccc2)C(=O)/C1=C\c1ccc(N(C)C)cc1	SIRT5 inh 112.5
CN(C)c1cccc(C(=O)N/N=C/c2ccccc2F)c1	LGR2 antag 86.2 (no result: PGC1a acetyl inh)
COc1ccc(CN2C[C@@H](O)COC[C@H]3O[C@H](CC(=O)NCCN4CCCC4)CC[C@@H]32)cc1	SIRT5 inh 21
Cc1noc(C)c1S(=O)(=O)Nc1ccc2c(c1)C(=O)N([C@@H](C)CO)C[C@@H](C)[C@H](CN(C)C(=O)Nc1ccc(C(F)(F)F)cc1)OCCCC[C@@H](C)O2	PAX8 inh HTS 66
C[C@@H]1CN([C@@H](C)CO)C(=O)Cc2cc(NC(=O)Cn3cnnn3)ccc2O[C@H]1CN(C)C	none
O=C(C[C@@H]1CC[C@@H]2[C@H](COC[C@@H](O)CN2C(=O)Nc2cccc(F)c2)O1)NCc1ccccc1Cl	none (no result: EWS-Fli block, PAX8 inh HTS)
O=C(N/N=C(\c1ccccc1)c1cccnc1)c1cccc(F)c1	PAX8 inh HTS 73 (no result: EWS-Fli block, PGC1a acetyl inh)
COc1ccc2[nH]c(C(=O)N/N=C/c3ccc(O)cc3O)cc2c1	PAX8 inh HTS 85 (no result: PGC1a acetyl inh)
O=C(NOCc1ccccc1)c1coc(-c2ccccc2)n1	rRNA inh HTS -26
CCOc1ccccc1N(CC(=O)Nc1ccccc1F)S(=O)(=O)c1ccccc1	rRNA inh HTS -19
C[C@H](CO)N1C[C@H](C)[C@H](CN(C)CC2CC2)Oc2ncc(C#CC3(O)CCCC3)cc2C1=O	SIRT5 inh 18 (no result: PAX8 inh HTS, PGC1a acetyl inh)
CCCCCCCCCC[n+]1cccc2c3ccccc3ccc21	PAX8 inh HTS 80.9, LGR2 antag 75.8
COc1ccc2c3c([nH]c2c1)[C@H](CO)N(Cc1ccccn1)CC31CN(Cc2cccc(F)c2)C1	none (no result: EWS-Fli block, PAX8 inh HTS, SIRT5 inh, PGC1a acetyl inh, LGR2 antag)
COc1ccc(-n2c(-c3cc(-c4ccccc4)sc3N)n[nH]c2=S)cc1	none (no result: PGC1a acetyl inh)
CCN1/C(=C/c2ccc3cc(C)ccc3[n+]2CC)Sc2ccc3sccc3c21	none (no result: rRNA inh HTS, EWS-Fli block, PAX8 inh HTS, SIRT5 inh, LGR2 antag)
COCC#Cc1cnc2c(c1)C(=O)N([C@@H](C)CO)C[C@H](C)[C@@H](CN(C)C(=O)c1cccnc1)O2	none (no result: PAX8 inh HTS)
Cc1cc(C)c(C#N)c(SCS(=O)Cc2ccccc2)n1 (stereo not given)	none (no result: rRNA inh HTS, EWS-Fli block, PAX8 inh HTS, SIRT5 inh)

High-throughput results from PubChem BioAssay.
